The text below walks through data of PubChem BioAssay (NCI).

This is part of a sample that, as a whole, favours compounds with a hit. Of some 83,000 tested, about 20% had one in any assay.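 Negative percent growth values reflect cell death: -40 means 40% of the cells present at the start died, and -100 means all died.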 Values without a mark were called inactive. Activity calls are given as the source filed them. The calls were made as follows: active = growth percent below 10; inactive = the rest.

The experiment relates to UACC-257 melanoma. The experiment is described as follows: NCI-60 one-dose screen, 48 h (100 = growth as untreated, 0 = no growth, -100 = all killed). As to conditions: 10 µM unless noted.
On to `Cc1cc(-c2nc3ccccc3s2)ccc1NC(=O)COc1ccc(Cl)cc1`, for which the growth is 120%.

Turning to `C[C@H](CCC(=O)O)[C@H]1CC[C@H]2[C@@H]3CC[C@@H]4/C(=C\c5ccco5)C(=O)/C(=C\c5ccco5)C[C@]4(C)[C@H]3CC[C@]12C`, the growth was 51.6%.

Regarding `COc1cc2c(c(OC)c1OC)-c1ccc(N=NC(N)=S)c(=O)cc1[C@@H](NC(C)=O)CC2`, the growth is 49.5%.

On to `c1ccc(CSc2ncnc3nc[nH]c23)nc1`, for which the growth was 120%.

Consider `CC(=O)Nc1ccc2c(c1)c(NC(C)=O)nn2C(=O)Nc1ccc(Cc2ccccc2)cc1`, for which the growth was 87.2%.

Regarding `COc1cc2c(=O)n(CC3CCCCC3)c3c4cc[nH]c4ncc3c2cc1OC`, the growth was 84.9%.

Take `COC1/C=C\OC2(C)Oc3c(C)c(O)c4c(O)c(c(CN(C)CCO)c(O)c4c3C2=O)NC(=O)/C(C)=C\C=C/C(C)C(O)C(C)C(O)C(C)C(OC(C)=O)C1C` (stereo not drawn): the growth is 105%.

On to `Cc1cc(N/N=C/c2nc(-c3ccc(Cl)cc3)oc2C)c2cc(Cl)ccc2n1`, for which the growth was 101%.

For `C=C1CC[C@@H]2[C@](C)(COC(C)=O)[C@H](OC(C)=O)CC[C@@]2(C)[C@@H]1CC(NCc1ccc(F)cc1)C1=CCOC1=O` (stereo partly drawn), the growth is 45.8%.

For the molecule `Cn1c2c(Cl)c(Cl)ccc2c2ccn3c(=O)c4ccccc4nc3c21`, the growth is 97%.

Consider `CCOC(=O)Cc1cnn(C)c1NC(=O)c1ccc(Cl)cc1NC(C)=O`, for which the growth is 105%.

For the molecule `COc1ccc(-c2cc(NC(=O)Nc3ccc(O)cc3)no2)cc1`, the growth is 84.6%.

Regarding `S=c1[nH]nc(CSc2ncnc3c2c(-c2ccccc2)cn3-c2ccc(Cl)cc2)o1`, the growth was 105%.

Regarding `COc1c(Cl)cc(Cl)cc1Cl`, the growth was 122%.

For the molecule `COc1ccc(-c2nn(-c3ccccc3)cc2/C=C/C(=O)OCc2cn(-c3ccc(F)c(Cl)c3)nn2)cc1`, the growth is 92.9%.

With `COc1ccc2c(c1)C(=O)/C(=C/c1cccc(OCC(=O)Nc3nc4c(s3)CCCC4)c1)O2`, the growth was -22.4% (active).

On to `CCN(CC)CC(C)Nc1ccc([N+](=O)[O-])c2sc3ccccc3c(=O)c12` (stereo not drawn), for which the growth was -10.4% (active).

Regarding `Cc1nn(-c2ccccc2)c2nc(C)n(-c3ccc(Br)cc3)c(=O)c12`, the growth is 60%.

With `OC(c1cc(-c2ccccc2)nc2ccc(Cl)cc12)C1CCCCN1` (stereo not drawn), the growth is 70.9%.

On to `COc1ccc(S(=O)(=O)NCCNc2nccc(-c3c(-c4cccc([N+](=O)[O-])c4)nc4sccn34)n2)cc1`, for which the growth was 106%.

Turning to `COc1ccc(Cl)cc1Nc1nc(C(F)(F)F)ccc1C(=O)N/N=C/c1cccnc1`, the growth is 72.7%.

Consider `COc1ccc(-c2nn(-c3ccccc3)cc2/C=C2\SC(=O)NC2=O)cc1`, for which the growth was 110%.

Take `Cc1ccc2c(c1)C(=O)c1c-2c(OCCCN(C)C)nc2ccccc12`: the growth is 69.5%.

In the case of `Cc1ccc(-c2nc(/C=N/Nc3cc(C)nc4ccc(Br)cc34)c(C)o2)cc1`, the growth is 97%.

As to `CCCCNP1(NCCCC)=NP(NCCCC)(NCCCC)=NP(NCCCC)(NCCCC)=NP(NCCCC)(NCCCC)=N1`, the growth is -22.5% (active).

For `COc1ccc(-n2cc(-c3ccccc3)c3c(SCC(=O)N/N=C/c4ccc([N+](=O)[O-])cc4)ncnc32)cc1`, the growth was 107%.

For the molecule `Nc1cccc(-c2nc3sccn3c2-c2ccnc(NCCCNS(=O)(=O)c3ccc(C(F)(F)F)cc3)n2)c1`, the growth is 18.8%.

As for `CCN(CC)CC(O)c1cc(-c2ccc(Cl)cc2)nc2c(C)c(Cl)ccc12` (stereo not drawn), the growth was -80.8% (active).

As for `O=C1/C(=C/c2ccc(F)cc2)CN(C(=O)CCN2CCC(=NO)CC2)C/C1=C\c1ccc(F)cc1`, the growth was -19.1% (active).

With `CC(C)C1=C[C@@]23CC[C@@H]4[C@](C)(CCC[C@@]4(C)C(=O)OCC#CCN4CCCC4)[C@H]2C[C@@H]1[C@H]1C(=O)OC(=O)[C@H]13`, the growth was 96.5%.

Take `Cc1ccc2c(c1)C(=O)/C(=C/c1ccc(OCC(=O)c3ccccc3)cc1)O2`: the growth is 90.1%.

On to `Cc1ccc2c(c1)n([O-])c1cc(Cl)ccc1[n+]2=O`, for which the growth is 97.1%.

Take `COc1ccccc1/C=C(/C(=O)c1ccccc1)c1ccccc1`: the growth is 93.4%.

On to `COc1nc2c(cc1S(=O)(=O)c1ccccc1)CCc1c-2cnn1-c1ccc(Cl)cc1`, for which the growth was 106%.

As to `CNc1cc2nc3cc(NC)c(C)cc3cc2cc1C`, the growth is 29.2%.

As to `Nc1c(C(=O)Nc2ccccc2)sc2nc3c(cc12)CN(CCc1ccccc1)CC3`, the growth was 110%.

Take `CC(C)[C@@H]1CC[C@]2(C(=O)NCCCCN=C(N)N)CC[C@]3(C)[C@H](CC[C@@H]4[C@@]5(C)CCC(=O)C(C)(C)[C@@H]5CC[C@]43C)[C@@H]12`: the growth was 71.1%.

In the case of `CCOC(=O)c1cnc2ccc(Br)cc2c1Nc1cccc(S(=O)(=O)NC)c1`, the growth is 114%.
